Assay outcomes as filed in PubChem.
PNC assembly inh – perinucleolar compartment assembly inhibition. PC3M PTB-GFP, PNC prevalence imaging, 16 h; active compounds read low. actives 3.1% (n = 140,000). activity change (PNC), negative = inhibition, % at 10 µM;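 active = readout at or below -70, meaning at least 70% loss of cells showing the perinucleolar compartment, a nuclear body marking cancer cells; inconclusive = readout between -30 and a set limit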
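Read-out is percentage of cells bearing a perinucleolar compartment, from automated 20x imaging of fixed, Hoechst-stained PC3M PTB-GFP cells. Cells were seeded 4 h, then exposed 16 h to compound (23 nl of library stock) in duplicate plates.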
HPGD inh – inhibitors of human 15-hydroxyprostaglandin dehydrogenase (HPGD); P15428; purified HPGD, NADH fluorescence kinetic, PGE2 substrate; Potency, µM, actives largely listed as inhibitors; actives 4.3% (n = 150,000); AID 894
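NADH formation kinetics: reaction with 30 uM PGE2 and 1 mM NAD+ (final), 20 nM enzyme, Tris-HCl pH 8 with Tween 20, after 15 min compound preincubation at room temperature. Fluorescence change, last versus first of five reads.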
ALDH1A1 inh – blocks purified human ALDH1A1 activity | Purified ALDH1A1, NADH fluorescence, propionaldehyde substrate | Potency, µM (doses to about 75.3 µM), actives largely listed as inhibitors | actives 7.3% (n = 220,000) | AID 1030
KDM4E inh – inhibitors of human JMJD2E histone demethylase | B2RXH2 | JMJD2E catalytic domain, FDH-coupled NADH fluorescence (FDH is formaldehyde dehydrogenase) | Potency, µM (series often up to 57.1 µM), hits mostly inhibitors | actives 1.6% (n = 230,000) | AID 2147; also: nearly all actives have a fitted effect of over 50% in size
Target sequence (B2RXH2 1-337 limits assumed): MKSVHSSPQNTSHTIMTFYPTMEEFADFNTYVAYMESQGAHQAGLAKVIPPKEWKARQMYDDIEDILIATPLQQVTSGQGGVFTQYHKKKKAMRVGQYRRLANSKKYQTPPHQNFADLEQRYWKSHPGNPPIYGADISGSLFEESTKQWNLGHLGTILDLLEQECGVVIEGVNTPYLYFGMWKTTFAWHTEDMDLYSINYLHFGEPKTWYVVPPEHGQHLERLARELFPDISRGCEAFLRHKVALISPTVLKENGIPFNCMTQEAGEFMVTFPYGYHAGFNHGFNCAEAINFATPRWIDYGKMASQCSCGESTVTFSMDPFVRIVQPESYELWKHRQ
Large screens that a line does not name were inactive. Compounds with a hit are over-represented: about 11% of the library has one in this group of screens. Unless noted, calls follow the shape of the dose curve; as a rule, active = well fitted inhibition curve with a large enough effect (not every such curve was filed as active); inconclusive = small, poorly fitted or top-dose-only effect, or another doubt; inactive = no such curve, though single readings can be large or run the other way.

O=C(c1ccco1)c1coc2c1cc(O)c1ccccc12	ALDH1A1 inh inconclusive (no result: PNC assembly inh, HPGD inh)
CCOc1ccccc1CN1CCN(Cc2ccon2)CC1CCO (configuration not stated)	none (no result: PNC assembly inh, HPGD inh, ALDH1A1 inh)
COc1cccc(/C=C/C(=O)c2ccc(NS(=O)(=O)c3ccc(C)cc3)cc2)c1	PNC assembly inh inconclusive
COc1cc(/C=N/NC(N)=O)cc(Br)c1OCc1ccc(C)cc1	PNC assembly inh inconclusive
CC(Oc1ccccc1)C(=O)NC1CCN(Cc2ccccc2)CC1 (configuration not stated)	PNC assembly inh -84
S=c1[nH]ncn2c1cc1oc3ccccc3c12	ALDH1A1 inh inconclusive (no result: PNC assembly inh, HPGD inh)
Cn1c(SCc2ccc(C(=O)Nc3nccs3)cc2)nnc1-c1ccccc1	HPGD inh 14.1µM, ALDH1A1 inh inconclusive
O=S(=O)(CCN1C=CC(C(F)(F)F)=NCC1)c1ccc(Cl)cc1Cl	ALDH1A1 inh 13µM (no result: PNC assembly inh, HPGD inh)
COc1cc(C(=O)N2CCN(c3cc(Cl)ccc3Cl)CC2)cc(OC)c1OC	PNC assembly inh -88
COC(=O)c1ccc(NC(=O)CCS(=O)(=O)c2ccc(Br)cc2)cc1	none (no result: PNC assembly inh, HPGD inh)
COc1ccc([C@@H]2C[C@H](c3ccccc3)Oc3cc(C)cc(C)c32)cc1	none (no result: PNC assembly inh, HPGD inh, ALDH1A1 inh)
C[C@@]12CCC(=O)C=C1CC[C@H]1[C@H]3CC[C@](O)(C(=O)CO)[C@]3(C)CC(=O)[C@@H]12	none (no result: PNC assembly inh)
O=C(NCCCN1CCOCC1)C(=O)N/N=C/c1c2ccccc2cc2ccccc12	PNC assembly inh inconclusive
N#CCc1ccc(NC(=O)/C=C/c2ccc([N+](=O)[O-])o2)cc1	ALDH1A1 inh 20µM (no result: PNC assembly inh, HPGD inh)
Cc1cc(C)c2nc(SCC(=O)N3CC(=O)Nc4ccccc43)c(C#N)cc2c1	PNC assembly inh -104, HPGD inh inconclusive, ALDH1A1 inh inconclusive
Clc1ccccc1N/N=C/c1ccc2c(c1)OCO2	HPGD inh inconclusive, ALDH1A1 inh inconclusive, KDM4E inh inconclusive
COCCNC(=O)c1ccc(C2SCC(=O)N2Cc2ccco2)cc1 (configuration not stated)	ALDH1A1 inh 10µM (no result: PNC assembly inh, HPGD inh)
CCCCn1c(=O)c(C(=O)c2ccccc2)nc2ccccc21	PNC assembly inh inconclusive, ALDH1A1 inh 22µM
O=C(c1cnccn1)N1CCC2(CC1)CCN(c1ncccn1)CC2	none (no result: PNC assembly inh, KDM4E inh)
CCN(CC)c1ccc(NC(=O)CSc2nc(C)cc(=O)[nH]2)cc1	none
CS(=O)(=O)N(CC(=O)NCc1ccncc1)C1CCCCC1	none (no result: PNC assembly inh, HPGD inh)
Cc1cc(N=NC(=O)c2ccccc2O)c2ccccc2c1O	none (no result: PNC assembly inh, HPGD inh)
N=C1C(=O)OCC1c1ccccc1NC(=O)CN1CCOCC1 (configuration not stated)	none
Cc1cnc(NC(=O)CSc2nc3ccccc3c(=O)[nH]2)s1	HPGD inh 16µM
Cc1ccc(NC(=O)CC2SC3=NCCCN3C2=O)c(C)c1 (configuration not stated)	ALDH1A1 inh 1µM
CCCCOc1ccc(OCCCN2CCOCC2)cc1	none
CCc1n(CC(O)COCC2CC=CCC2)c2ccccc2[n+]1C (configuration not stated)	KDM4E inh 11µM (no result: PNC assembly inh, HPGD inh)
Cc1cc(SCc2cc(=O)n3ccsc3n2)nc2ccccc12	none
CCCOc1ccc(/C(O)=C2/C(=O)C(=O)N(CCCn3ccnc3)C2c2ccc(C)o2)cc1 (configuration not stated)	none (no result: PNC assembly inh, HPGD inh, ALDH1A1 inh)
Cc1cc(C)nc(N/N=C/c2ccco2)n1	PNC assembly inh -110
Cc1nc2ccccc2c(=O)n1CC(=O)N1CCOCC1	PNC assembly inh -85
CCS(=O)(=O)Nc1cccc(C2=NN(S(=O)(=O)c3ccccc3)C(c3cccs3)C2)c1 (configuration not stated)	ALDH1A1 inh inconclusive
CCn1c(C)c(CS(=O)(=O)c2ccccc2)[nH]c1=O	ALDH1A1 inh 22µM, KDM4E inh 28µM (no result: PNC assembly inh, HPGD inh)
CN(Cc1ccc(Cl)cc1)C(=O)CCl	ALDH1A1 inh 0.5µM (no result: PNC assembly inh, HPGD inh)
CNc1ncnc2c1ncn2[C@H]1C[C@H](OP(=O)(O)O)[C@@H](COP(=O)(O)O)O1	none (no result: PNC assembly inh)
CC(C)(C)NC(=S)NC1CC1	none (no result: PNC assembly inh, HPGD inh, ALDH1A1 inh)
O=C(CC1SC2=NCCN2C1=O)Nc1ccc(Cl)cc1 (configuration not stated)	none
CCOc1ccccc1NC(=O)Nc1ccc(Br)cc1C	none (no result: PNC assembly inh, HPGD inh)
COc1ccc(S(=O)(=O)Nc2ccc(S(=O)(=O)N(C)C)cc2)cc1[N+](=O)[O-]	ALDH1A1 inh 12.6µM
OC1CCN(c2c3c(nc4cc(-c5ccc(F)cc5)nn24)CCC3)CC1	KDM4E inh inconclusive
CCOc1ccc(N2C(=O)Nc3ccccc3C2(O)C(=O)N2CCN(c3ccccn3)CC2)cc1 (configuration not stated)	KDM4E inh inconclusive (no result: PNC assembly inh, HPGD inh)
O=C1CC(SCCc2nc3ccccc3[nH]2)C(=O)N1c1ccc(Cl)cc1 (configuration not stated)	ALDH1A1 inh inconclusive
